Measurements from PubChem BioAssay AID1159580 (chemical genetic matrix, 2015).
The whole screen tested about 5,500 compounds, of which about 2,000 (36%) were called active. Inconclusive results (about 18%) are left out. Rule as the data show it: active = normalized growth mostly below about 0.91 (no sharp cut-off); inconclusive = no clear call, values can overlap the other calls; inactive = mostly above about 0.92. The list shows a part of the results.

Experiment: chemical genetic growth profiling, strain panel (AID 1159580);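 also: tested at 20 µM; growth read once vehicle control cultures reached saturation at 30 °C; 1 = growth at the plate median or of vehicle wells; lower values mean less growth of the strain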
Conditions: growth OD
[1] = S. cerevisiae deletion strains, locus YAR019C, strain CDC15, hits give low values
[2] = S. cerevisiae deletion strains, locus YBL105C, strain PKC1, hits give low values
[3] = S. cerevisiae deletion strains, locus YBR135W, strain CKS1, hits give low values
[4] = S. cerevisiae deletion strains, locus YBR136W, strain MEC1, hits give low values
[5] = S. cerevisiae deletion strains, locus YBR160W, strain CDC28, hits give low values
[6] = S. cerevisiae deletion strains, locus YDL017W, strain CDC7, hits give low values
[7] = S. cerevisiae deletion strains, locus YDL028C, strain MPS1, hits give low values
[8] = S. cerevisiae deletion strains, locus YDL101C, strain DUN1, hits give low values
[9] = S. cerevisiae deletion strains, locus YDL108W, strain KIN28, hits give low values
[10] = S. cerevisiae deletion strains, locus YDL132W, strain cdc53, hits give low values
[11] = S. cerevisiae deletion strains, locus YDL214C, strain PRR2, hits give low values
[12] = S. cerevisiae deletion strains, locus YDR052C, strain DBF4, hits give low values
[13] = S. cerevisiae deletion strains, locus YDR054C, strain cdc34, hits give low values
[14] = S. cerevisiae deletion strains, locus YDR226W, strain ADK1, hits give low values
[15] = S. cerevisiae deletion strains, locus YDR477W, strain SNF1, hits give low values
[16] = S. cerevisiae deletion strains, locus YER123W, strain YCK3, hits give low values
[17] = S. cerevisiae deletion strains, locus YER133W, strain GLC7, hits give low values
[18] = S. cerevisiae deletion strains, locus YFL009W, strain cdc4, hits give low values
[19] = S. cerevisiae deletion strains, locus YFL029C, strain CAK1, hits give low values
[20] = S. cerevisiae deletion strains, locus YFR003C, strain YPI1, hits give low values
[21] = S. cerevisiae deletion strains, locus YFR019W, strain FAB1, hits give low values
[22] = S. cerevisiae deletion strains, locus YFR028C, strain CDC14, hits give low values
[23] = S. cerevisiae deletion strains, locus YGR040W, strain KSS1, hits give low values
[24] = S. cerevisiae deletion strains, locus YGR052W, strain FMP48, hits give low values
[25] = S. cerevisiae deletion strains, locus YGR092W, strain DBF2, hits give low values
[26] = S. cerevisiae deletion strains, locus YHR030C, strain SLT2, hits give low values
[27] = S. cerevisiae deletion strains, locus YHR079C, strain IRE1, hits give low values
[28] = S. cerevisiae deletion strains, locus YHR082C, strain KSP1, hits give low values
[29] = S. cerevisiae deletion strains, locus YHR205W, strain SCH9, hits give low values
[30] = S. cerevisiae deletion strains, locus YIL147C, strain SLN1, hits give low values
[31] = S. cerevisiae deletion strains, locus YJL095W, strain BCK1, hits give low values
[32] = S. cerevisiae deletion strains, locus YJL128C, strain PBS2, hits give low values
[33] = S. cerevisiae deletion strains, locus YJL157C, strain FAR1, hits give low values
[34] = S. cerevisiae deletion strains, locus YJR016C, strain ILV3, hits give low values
[35] = S. cerevisiae deletion strains, locus YJR066W, strain TOR1 (second series), hits give low values
[36] = S. cerevisiae deletion strains, locus YJR066W, strain TOR1, hits give low values
[37] = S. cerevisiae deletion strains, locus YKL048C, strain ELM1, hits give low values
[38] = S. cerevisiae deletion strains, locus YKL067W, strain YNK1, hits give low values
[39] = S. cerevisiae deletion strains, locus YKL101W, strain HSL1, hits give low values
[40] = S. cerevisiae deletion strains, locus YKL193C, strain SDS22, hits give low values
[41] = S. cerevisiae deletion strains, locus YKL203C, strain TOR2, hits give low values
[42] = S. cerevisiae deletion strains, locus YLR113W, strain HOG1, hits give low values
[43] = S. cerevisiae deletion strains, locus YLR133W, strain CKI1, hits give low values
[44] = S. cerevisiae deletion strains, locus YLR403W, strain SFP1, hits give low values
[45] = S. cerevisiae deletion strains, locus YML070W, strain DAK1, hits give low values
[46] = S. cerevisiae deletion strains, locus YMR001C, strain CDC5, hits give low values
[47] = S. cerevisiae deletion strains, locus YMR205C, strain PFK2 (second series), hits give low values
[48] = S. cerevisiae deletion strains, locus YMR277W, strain FCP1, hits give low values
[49] = S. cerevisiae deletion strains, locus YNL006W, strain LST8, hits give low values
[50] = S. cerevisiae deletion strains, locus YNL020C, strain ARK1, hits give low values
[51] = S. cerevisiae deletion strains, locus YNL161W, strain CBK1, hits give low values
[52] = S. cerevisiae deletion strains, locus YNL183C, strain NPR1, hits give low values
[53] = S. cerevisiae deletion strains, locus YNL207W, strain RIO2, hits give low values
[54] = S. cerevisiae deletion strains, locus YNL222W, strain SSU72, hits give low values
[55] = S. cerevisiae deletion strains, locus YNL307C, strain MCK1 (second series), hits give low values
[56] = S. cerevisiae deletion strains, locus YOL078W, strain AVO1, hits give low values
[57] = S. cerevisiae deletion strains, locus YOL136C, strain PFK27, hits give low values
[58] = S. cerevisiae deletion strains, locus YOR061W, strain CKA2, hits give low values
[59] = S. cerevisiae deletion strains, locus YOR119C, strain RIO1, hits give low values
[60] = S. cerevisiae deletion strains, locus YOR231W, strain MKK1, hits give low values
[61] = S. cerevisiae deletion strains, locus YOR329C, strain SCD5, hits give low values
[62] = S. cerevisiae deletion strains, locus YPL031C, strain PHO85, hits give low values
[63] = S. cerevisiae deletion strains, locus YPL153C, strain RAD53, hits give low values
[64] = S. cerevisiae deletion strains, locus YPL204W, strain HRR25, hits give low values
[65] = S. cerevisiae deletion strains, locus YPL209C, strain IPL1, hits give low values
[66] = S. cerevisiae deletion strains, locus YPL256C, strain CLN2, hits give low values
[67] = S. cerevisiae deletion strains, locus YPR025C, strain CCL1, hits give low values
[68] = S. cerevisiae deletion strains, locus YPR106W, strain ISR1, hits give low values
[69] = S. cerevisiae deletion strains, locus YPR111W, strain DBF20, hits give low values
[70] = S. cerevisiae deletion strains, strain NNK1, hits give low values
[71] = S. cerevisiae deletion strains, strain TSCII, hits give low values
[72] = S. cerevisiae deletion strains, locus YAL013W, strain DEP1, hits give low values
[73] = S. cerevisiae deletion strains, locus YBR229C, strain ROT2, hits give low values
[74] = S. cerevisiae deletion strains, locus YDR150W, strain NUM1, hits give low values
[75] = S. cerevisiae deletion strains, locus YEL061C, strain CIN8, hits give low values
[76] = S. cerevisiae deletion strains, locus YGR078C, strain PAC10, hits give low values
[77] = S. cerevisiae deletion strains, locus YGR229C, strain SMI1, hits give low values
[78] = S. cerevisiae deletion strains, locus YHR087W, strain rtc3, hits give low values
[79] = S. cerevisiae deletion strains, locus YJL187C, strain SWE1, hits give low values
[80] = S. cerevisiae deletion strains, locus YJR043C, strain POL32, hits give low values
[81] = S. cerevisiae deletion strains, locus YJR075W, strain HOC1, hits give low values
[82] = S. cerevisiae deletion strains, locus YLR039C, strain RIC1, hits give low values
[83] = S. cerevisiae deletion strains, locus YLR058C, strain SHM2 (second series), hits give low values
[84] = S. cerevisiae deletion strains, locus YLR085C, strain ARP6, hits give low values
[85] = S. cerevisiae deletion strains, locus YLR262C, strain YPT6, hits give low values
[86] = S. cerevisiae deletion strains, locus YML094W, strain GIM5, hits give low values
[87] = S. cerevisiae deletion strains, locus YMR219W, strain ESC1, hits give low values
[88] = S. cerevisiae deletion strains, locus YMR263W, strain SAP30, hits give low values
[89] = S. cerevisiae deletion strains, locus YMR307W, strain GAS1, hits give low values
[90] = S. cerevisiae deletion strains, locus YNL153C, strain GIM3, hits give low values
[91] = S. cerevisiae deletion strains, locus YNL298W, strain CLA4 (second series), hits give low values
[92] = S. cerevisiae deletion strains, locus YNL322C, strain KRE1, hits give low values
[93] = S. cerevisiae deletion strains, locus YNR030W, strain Alg12, hits give low values
[94] = S. cerevisiae deletion strains, locus YPL055C, strain LGE1, hits give low values
[95] = S. cerevisiae deletion strains, locus YPL241C, strain CIN2, hits give low values
[96] = S. cerevisiae deletion strains, locus YPR135W, strain CTF4, hits give low values
[97] = S. cerevisiae strains, strain wild type, hits give low values

Measured: normalized growth

O=S(=O)(NCc1ccc(C(F)(F)F)cc1)c1cc(Br)c(Br)s1
active: [26] 0.645 | [28] 0.607 | [37] 0.791 | [39] 0.714 | [42] 0.721 | [66] 0.728
inactive: [1] 0.987 | [2] 0.969 | [3] 0.971 | [4] 0.985 | [5] 0.966 | [6] 0.967 | [7] 0.984 | [8] 0.975 | [9] 0.974 | [10] 0.973 | [11] 0.786 | [12] 0.979 | [13] 0.973 | [14] 0.984 | [15] 0.856 | [16] 0.747 | [17] 0.794 | [18] 0.979 | [19] 0.982 | [20] 0.974 | [21] 0.845 | [22] 0.967 | [23] 0.818 | [24] 0.729 | [25] 0.801 | [27] 0.813 | [29] 0.618 | [30] 0.98 | [31] 0.741 | [32] 0.924 | [33] 0.872 | [34] 0.98 | [35] 0.794 | [36] 0.689 | [38] 0.835 | [40] 0.967 | [41] 0.851 | [43] 0.839 | [44] 0.808 | [45] 0.797 | [46] 0.964 | [47] 0.831 | [48] 0.965 | [49] 0.98 | [50] 0.838 | [51] 0.969 | [52] 0.659 | [53] 0.977 | [54] 0.967 | [55] 0.846 | [56] 0.969 | [57] 0.811 | [58] 0.848 | [59] 0.772 | [60] 0.792 | [61] 0.969 | [62] 0.774 | [63] 0.716 | [64] 0.795 | [65] 0.973 | [67] 0.965 | [68] 0.97 | [69] 0.982 | [70] 0.968 | [71] 0.97

FC(F)(F)c1cc(Cl)c2nsnc2c1
inactive: [72] 1 | [73] 0.993 | [8] 1.01 | [74] 1 | [75] 0.99 | [76] 0.997 | [77] 1 | [26] 1.02 | [78] 1.01 | [79] 0.99 | [80] 0.998 | [81] 0.985 | [82] 0.991 | [83] 0.993 | [84] 1.01 | [85] 0.974 | [86] 1.06 | [87] 1 | [88] 1 | [89] 1.01 | [90] 0.996 | [91] 0.993 | [92] 0.995 | [93] 1.01 | [94] 1.03 | [95] 1.08 | [96] 1.03 | [97] 0.987

O=S(=O)(NCc1ccc(F)cc1F)c1cccc(C(F)(F)F)c1
inactive: [72] 0.969 | [73] 0.98 | S. cerevisiae deletion strains, locus YCL061C, strain MRC1, hits give low values 0.972 | [8] 0.985 | [74] 0.911 | [75] 0.988 | [76] 0.976 | [77] 0.98 | [26] 0.946 | [78] 0.978 | [79] 0.972 | [80] 0.984 | [81] 0.947 | S. cerevisiae deletion strains, locus YKL190W, strain CNB1, hits give low values 0.977 | [82] 0.884 | [83] 0.979 | [84] 0.954 | [85] 0.844 | [86] 0.962 | [87] 0.979 | [88] 0.979 | [89] 0.899 | [90] 1.01 | [91] 0.968 | [92] 0.973 | [93] 0.986 | [94] 0.873 | [95] 0.982 | [96] 0.913 | [97] 0.98
active: S. cerevisiae deletion strains, locus YDL134C, strain PPH21, hits give low values 0.894

O=S(=O)(Nc1cc(Cl)c(Cl)cc1Cl)c1cc(C(F)(F)F)cc(C(F)(F)F)c1
inactive: [1] 0.957 | [2] 0.956 | [3] 0.961 | [4] 0.954 | [5] 0.946 | [6] 0.959 | [7] 0.962 | [8] 0.972 | [9] 0.966 | [10] 0.963 | [11] 0.924 | [12] 0.941 | [13] 0.953 | [14] 0.956 | [15] 0.919 | [16] 0.882 | [17] 0.937 | [18] 0.959 | [19] 0.955 | [20] 0.964 | [21] 0.916 | [22] 0.958 | [23] 0.9 | [24] 0.913 | [25] 0.892 | [27] 0.897 | [28] 0.899 | [29] 0.946 | [30] 0.963 | [31] 0.963 | [32] 0.969 | [33] 0.892 | [34] 0.968 | [35] 0.92 | [36] 0.976 | [37] 0.906 | [38] 0.935 | [39] 0.902 | [40] 0.963 | [41] 0.955 | [43] 0.903 | [44] 0.916 | [45] 0.911 | [46] 0.96 | [47] 0.954 | [48] 0.963 | [49] 0.966 | [50] 0.89 | [51] 0.962 | [52] 0.916 | [53] 0.948 | [54] 0.962 | [55] 0.874 | [56] 0.959 | [57] 0.871 | [58] 0.93 | [59] 0.983 | [60] 0.913 | [61] 0.963 | [62] 0.917 | [63] 0.921 | [64] 0.881 | [65] 0.952 | [67] 0.962 | [68] 0.946 | [69] 0.944 | [70] 0.956 | [71] 0.956
active: [26] 0.71 | [42] 0.818 | [66] 0.813
